Reference: PubChem BioAssay AID2284088 (EPA ToxCast)
Active and inactive are the calls of the source. Rule for the calls: active = hit-call score of the fitted dose curve at least 0.9, where 1 is the maximum; inactive = score below 0.9.

Molecular target: human FLT4 Receptor Tyrosine Kinase, FLT4 (gene 2324) (UniProt P35916)
Assay: ERF_FR_ENZ_hFLT4: Eurofins (ERF) Enzymatic Radiometric [Km ATP] KinaseProfiler LeadHunter Assay for human FLT4 Receptor Tyrosine Kinase
Protocol: ERF_FR_ENZ_hFLT4 is a biochemical, single-readout assay that uses extracted gene-proteins in a cell-free assay. Measurements were taken 1.5 hour after chemical dosing in a 96-well plate. See FLT4 Human RTK Kinase Enzymatic LANCE Assay [Km ATP], Cerep.ERF_FR_ENZ_hFLT4 is an assay component calculated from the ERF_FR_ENZ_hFLT4 assay. It is designed to measure enzyme activity using a type of enzyme reporter as detected by fluorescence intensity with LANCE technology.Data from the assay component ERF_FR_ENZ_hFLT4 was analyzed at the assay endpoint, ERF_FR_ENZ_hFLT4, in the positive analysis fitting direction relative to DMSO as the negative control and baseline of activity. Using a type of enzyme reporter, loss-of-signal activity can be used to understand changes in enzymatic activity as they relate to gene FLT4. To generalize the intended target to other relatable targets, this assay endpoint is annotated to the kinase intended target family, where the subfamily is receptor tyrosine kinase.
Flt4 (h) is incubated with 8 mM MOPS pH 7.0, 0.2 mM EDTA, 500 uM […], 10 mM MgAcetate and [gamma-33P]-ATP (specific activity and concentration as required). The reaction is initiated by the addition of the Mg/ATP mix. After incubation for 40 minutes at room temperature, the reaction is stopped by the addition of phosphoric acid to a concentration of 0.5%. […]

human FLT4 Receptor Tyrosine Kinase, FLT4 (gene 2324), sequence (P35916 whole entry, looked up): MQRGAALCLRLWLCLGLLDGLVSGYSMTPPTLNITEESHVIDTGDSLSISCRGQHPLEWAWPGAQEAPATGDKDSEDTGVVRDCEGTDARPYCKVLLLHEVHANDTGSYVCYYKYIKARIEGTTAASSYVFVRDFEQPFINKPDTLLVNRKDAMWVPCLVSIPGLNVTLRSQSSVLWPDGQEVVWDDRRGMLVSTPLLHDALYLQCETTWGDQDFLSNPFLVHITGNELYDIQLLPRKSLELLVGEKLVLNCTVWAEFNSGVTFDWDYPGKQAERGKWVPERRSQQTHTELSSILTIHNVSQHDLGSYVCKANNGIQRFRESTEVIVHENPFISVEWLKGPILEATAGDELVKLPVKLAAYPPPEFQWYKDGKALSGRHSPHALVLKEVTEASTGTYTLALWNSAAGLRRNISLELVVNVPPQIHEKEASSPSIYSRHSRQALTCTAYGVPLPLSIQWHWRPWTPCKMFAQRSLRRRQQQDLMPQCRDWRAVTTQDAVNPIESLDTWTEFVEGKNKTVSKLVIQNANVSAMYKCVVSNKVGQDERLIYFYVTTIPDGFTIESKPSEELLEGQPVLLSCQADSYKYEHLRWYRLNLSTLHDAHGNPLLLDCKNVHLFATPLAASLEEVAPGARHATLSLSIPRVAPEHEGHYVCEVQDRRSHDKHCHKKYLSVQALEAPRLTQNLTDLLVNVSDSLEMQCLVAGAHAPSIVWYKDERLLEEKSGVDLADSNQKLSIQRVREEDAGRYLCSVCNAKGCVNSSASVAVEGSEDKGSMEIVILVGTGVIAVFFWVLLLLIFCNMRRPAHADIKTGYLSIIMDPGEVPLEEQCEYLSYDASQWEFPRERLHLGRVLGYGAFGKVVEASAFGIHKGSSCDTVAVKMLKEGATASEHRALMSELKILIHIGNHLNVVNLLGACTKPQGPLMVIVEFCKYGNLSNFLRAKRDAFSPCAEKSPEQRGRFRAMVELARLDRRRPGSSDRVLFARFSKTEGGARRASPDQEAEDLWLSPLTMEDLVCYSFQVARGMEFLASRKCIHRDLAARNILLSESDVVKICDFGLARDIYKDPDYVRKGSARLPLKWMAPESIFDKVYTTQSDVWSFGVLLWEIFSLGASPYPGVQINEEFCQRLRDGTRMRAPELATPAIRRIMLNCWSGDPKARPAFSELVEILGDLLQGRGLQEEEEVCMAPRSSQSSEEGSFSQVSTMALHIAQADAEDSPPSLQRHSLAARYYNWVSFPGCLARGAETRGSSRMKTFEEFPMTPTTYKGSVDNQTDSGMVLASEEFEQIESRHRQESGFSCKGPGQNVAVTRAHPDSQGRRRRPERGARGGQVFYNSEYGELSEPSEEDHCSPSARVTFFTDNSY

Row | Structure (SMILES) | AC50
1 | O=C(/C=C/c1ccc(O)cc1)CC(=O)/C=C/c1ccc(O)cc1 | 1910 nM (active)
